Assay results from PubChem BioAssay AID1159580 (chemical genetic matrix, 2015).
Values joined by “and” are separate entries in the source; they are usually repeats but may differ in a detail not shown here. Equal entries are not always repeated. About 2,000 (36%) of roughly 5,500 compounds were called active. Another 18% or so got no clear call; they are omitted. No stated cut-off is given here; in the data, active means normalized growth mostly below about 0.91 (no sharp cut-off); inconclusive means no clear call, values can overlap the other calls; inactive means mostly above about 0.92. Some of the results follow.

Test: chemical genetic growth profiling, strain panel (AID 1159580);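 further: tested at 20 µM; growth read once vehicle control cultures reached saturation at 30 °C; 1 = growth at the plate median or of vehicle wells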
Conditions: S. cerevisiae deletion strains, growth OD

Measured: normalized growth

CCCCCc1c2c(cc(O)c1C(=O)O)OC(=O)c1c(cc(OC)cc1C(=O)CCCC)O2
inactive: locus YAL021C, strain ccr4, stronger effect = lower value 0.954 | locus YAL026C, strain drs2, stronger effect = lower value 1.01 | locus YAL030W, strain snc1, stronger effect = lower value 0.993 | locus YBL061C, strain skt5, stronger effect = lower value 0.999 | locus YBR009C, strain hhf1, stronger effect = lower value 1.01 | locus YBR021W, strain FUR4, stronger effect = lower value 1.02 | locus YBR023C, strain chs3, stronger effect = lower value 1 | locus YBR171W, strain sec66, stronger effect = lower value 1 | locus YBR229C, strain ROT2, stronger effect = lower value 0.935 | locus YBR231C, strain swc5, stronger effect = lower value 0.988 | locus YBR279W, strain paf1, stronger effect = lower value 1.01 | locus YCL011C, strain gbp2, stronger effect = lower value 0.997 | locus YCL016C, strain dcc1, stronger effect = lower value 0.994 | locus YCL029C, strain bik1, stronger effect = lower value 0.989 | locus YCL069W, strain vba3, stronger effect = lower value 1.03 | locus YCR088W, strain abp1, stronger effect = lower value 1 | locus YDL005C, strain med2, stronger effect = lower value 0.977 | locus YDL035C, strain GPR1, stronger effect = lower value 0.945 | locus YDL040C, strain nat1, stronger effect = lower value 0.994 | locus YDL074C, strain BRE1, stronger effect = lower value 0.982 | locus YDL101C, strain DUN1, stronger effect = lower value 0.998 | locus YDL185W, strain tfp1, stronger effect = lower value 0.968 | locus YDL192W, strain arf1, stronger effect = lower value 0.968 | locus YDR001C, strain nth1, stronger effect = lower value 1 | locus YDR069C, strain doa4, stronger effect = lower value 0.985 | locus YDR101C, strain arx1, stronger effect = lower value 0.961 | locus YDR137W, strain rgp1, stronger effect = lower value 0.941 | locus YDR150W, strain NUM1, stronger effect = lower value 0.99 | locus YDR159W, strain sac3, stronger effect = lower value 0.994 | locus YDR162C, strain NBP2, stronger effect = lower value 0.955 | locus YDR195W, strain ref2 0.977 | locus YDR297W, strain sur2, stronger effect = lower value 0.995 | locus YDR318W, strain mcm21, stronger effect = lower value 0.99 | locus YDR334W, strain swr1, stronger effect = lower value 1.01 | locus YDR335W, strain msn5, stronger effect = lower value 1 | locus YDR388W, stronger effect = lower value 0.997 | locus YDR392W, strain spt3, stronger effect = lower value 0.988 | locus YDR502C, strain sam2, stronger effect = lower value 1.03 | locus YEL003W, strain gim4, stronger effect = lower value 1.01 | locus YEL037C, strain rad23, stronger effect = lower value 1.01 | locus YEL061C, strain CIN8 (second series), stronger effect = lower value 1.02 | locus YER015W, strain faa2, stronger effect = lower value 1 | locus YER016W, strain bim1, stronger effect = lower value 0.989 | locus YER110C, stronger effect = lower value 0.973 | locus YER111C, strain swi4, stronger effect = lower value 0.995 | locus YER155C, strain BEM2 (second series), stronger effect = lower value 0.998 | locus YER155C, strain BEM2, stronger effect = lower value 1.01 | locus YER167W, strain BCK2, stronger effect = lower value 0.985 | locus YFR010W, strain ubp6, stronger effect = lower value 1 | locus YGL078C, strain dbp3, stronger effect = lower value 0.977 | locus YGL086W, strain mad1, stronger effect = lower value 1 | locus YGL167C, strain pmr1, stronger effect = lower value 0.977 | locus YGL173C, strain kem1, stronger effect = lower value 0.991 | locus YGL227W, strain vid30, stronger effect = lower value 1.03 | locus YGL240W, strain doc1, stronger effect = lower value 0.964 | locus YGL248W, strain PDE1, stronger effect = lower value 0.99 | locus YGL253W, strain hxk2, stronger effect = lower value 1.01 | locus YGR135W, strain pre9, stronger effect = lower value 1.04 | locus YGR252W, strain gcn5, stronger effect = lower value 1.01 | locus YHR013C, strain ard1, stronger effect = lower value 0.989 | locus YHR027C, strain rpn1, stronger effect = lower value 1.01 | locus YHR030C, strain SLT2, stronger effect = lower value 0.961 | locus YHR079C, strain IRE1 (second series), stronger effect = lower value 0.988 | locus YHR079C, strain IRE1, stronger effect = lower value 0.959 | locus YHR094C, strain hxt1, stronger effect = lower value 0.983 | locus YHR129C, strain ARP1, stronger effect = lower value 0.993 | locus YHR142W, strain chs7, stronger effect = lower value 1.02 | locus YHR200W, strain rpn10, stronger effect = lower value 0.987 | locus YIL066C, strain RNR3, stronger effect = lower value 0.978 | locus YIL073C, strain SPO22, stronger effect = lower value 0.97 | locus YIL125W, strain kgd1, stronger effect = lower value 0.991 | locus YIR030C, strain dcg1, stronger effect = lower value 0.986 | locus YJL092W, strain hpr5, stronger effect = lower value 1.01 | locus YJL095W, strain BCK1 (second series), stronger effect = lower value 0.997 | locus YJL095W, strain BCK1, stronger effect = lower value 1.06 and 0.972 | locus YJL115W, strain asf1, stronger effect = lower value 0.982 | locus YJL129C, strain trk1, stronger effect = lower value 1.02 | locus YJL134W, strain LCB3, stronger effect = lower value 0.977 | locus YJL154C, strain vps35, stronger effect = lower value 0.996 | locus YJL164C, strain tpk1, stronger effect = lower value 0.995 | locus YJL166W, strain qcr8, stronger effect = lower value 0.979 | locus YJL168C, strain set2, stronger effect = lower value 0.991 | locus YJL187C, strain SWE1 (second series), stronger effect = lower value 1.01 | locus YJL187C, strain SWE1, stronger effect = lower value 1 | locus YJR043C, strain POL32, stronger effect = lower value 0.941 | locus YJR066W, strain TOR1, stronger effect = lower value 0.961 | locus YJR075W, strain HOC1, stronger effect = lower value 0.993 | locus YKL009W, strain mrt4, stronger effect = lower value 0.971 | locus YKL068W, stronger effect = lower value 0.995 | locus YKL085W, strain MDH1 (second series), stronger effect = lower value 0.995 | locus YKL085W, strain MDH1, stronger effect = lower value 0.995 | locus YKL160W, strain elf1, stronger effect = lower value 1.01 | locus YKR001C, strain vps1, stronger effect = lower value 0.985 | locus YKR026C, strain gcn3, stronger effect = lower value 0.998 | locus YKR091W, strain srl3, stronger effect = lower value 0.997 | locus YLL001W, strain dnm1, stronger effect = lower value 1.01 | locus YLL026W, stronger effect = lower value 0.995 | locus YLL041C, strain sdh2, stronger effect = lower value 0.986 | locus YLR027C, strain aat2, stronger effect = lower value 1.01 | locus YLR039C, strain RIC1, stronger effect = lower value 0.955 | locus YLR058C, strain SHM2, stronger effect = lower value 0.97 | locus YLR102C, strain apc9, stronger effect = lower value 0.979 | locus YLR113W, strain HOG1, stronger effect = lower value 0.929 | locus YLR221C, strain rsa3, stronger effect = lower value 0.99 | locus YLR258W, strain gsy2, stronger effect = lower value 1.01 | locus YLR262C, strain YPT6 (second series), stronger effect = lower value 0.993 | locus YLR262C, strain YPT6, stronger effect = lower value 0.967 | locus YLR268W, strain sec22, stronger effect = lower value 0.972 | locus YLR320W, strain mms22, stronger effect = lower value 0.979 | locus YLR342W, strain FKS1, stronger effect = lower value 0.981 | locus YLR357W, strain rsc2, stronger effect = lower value 0.923 | locus YLR370C, strain arc18, stronger effect = lower value 0.997 | locus YLR371W, strain rom2, stronger effect = lower value 0.981 | locus YLR384C, strain iki3, stronger effect = lower value 0.995 | locus YLR418C, strain cdc73, stronger effect = lower value 1.04 | locus YML016C, strain PPZ1, stronger effect = lower value 0.96 | locus YML032C, strain rad52, stronger effect = lower value 0.996 | locus YML120C, strain ndi1, stronger effect = lower value 0.995 | locus YML124C, strain tub3, stronger effect = lower value 0.995 | locus YMR058W, strain fet3, stronger effect = lower value 0.987 | locus YMR078C, strain ctf18, stronger effect = lower value 0.983 | locus YMR125W, strain sto1, stronger effect = lower value 0.996 | locus YMR129W, stronger effect = lower value 1.01 | locus YMR205C, strain PFK2, stronger effect = lower value 0.992 | locus YMR223W, strain ubp8, stronger effect = lower value 1.01 | locus YMR231W, strain pep5, stronger effect = lower value 0.994 | locus YMR307W, strain GAS1, stronger effect = lower value 1.03 | locus YNL067W, strain RPL9B, stronger effect = lower value 0.999 | locus YNL071W, strain lat1, stronger effect = lower value 1 | locus YNL153C, strain GIM3, stronger effect = lower value 1.02 | locus YNL183C, strain NPR1, stronger effect = lower value 0.937 | locus YNL209W, strain ssb2, stronger effect = lower value 1.01 | locus YNL233W, strain BNI4, stronger effect = lower value 1.03 | locus YNL248C, strain rpa49, stronger effect = lower value 0.993 | locus YNL250W, strain rad50, stronger effect = lower value 0.991 | locus YNL271C, strain bni1, stronger effect = lower value 0.99 | locus YNL298W, strain CLA4, stronger effect = lower value 0.959 | locus YNL307C, strain MCK1, stronger effect = lower value 1 | locus YNL322C, strain KRE1 (second series), stronger effect = lower value 0.998 | locus YNL322C, strain KRE1, stronger effect = lower value 0.986 | locus YNR049C, strain mso1, stronger effect = lower value 0.982 | locus YNR052C, strain pop2, stronger effect = lower value 1.01 | locus YOL012C, strain htz1 1.1 | locus YOL147C, strain pex11, stronger effect = lower value 0.993 | locus YOR001W, strain rrp6, stronger effect = lower value 1 | locus YOR061W, strain CKA2, stronger effect = lower value 0.942 | locus YOR069W, strain VPS5, stronger effect = lower value 0.993 | locus YOR070C, strain gyp1, stronger effect = lower value 0.999 | locus YOR080W, strain dia2, stronger effect = lower value 0.99 | locus YOR083W, strain WHI5, stronger effect = lower value 0.991 | locus YOR106W, strain vam3, stronger effect = lower value 0.995 | locus YOR136W, strain idh2, stronger effect = lower value 1 | locus YOR144C, strain elg1, stronger effect = lower value 0.983 | locus YOR184W, strain ser1, stronger effect = lower value 0.951 | locus YOR231W, strain MKK1, stronger effect = lower value 0.983 | locus YOR265W, strain rbl2, stronger effect = lower value 0.991 | locus YOR270C, strain vph1, stronger effect = lower value 1.02 | locus YOR290C, strain snf2, stronger effect = lower value 1.02 | locus YOR316C, strain cot1, stronger effect = lower value 1 | locus YPL051W, strain arl3, stronger effect = lower value 1 | locus YPL078C, strain atp4, stronger effect = lower value 0.992 | locus YPL106C, strain sse1, stronger effect = lower value 0.951 | locus YPL240C, strain hsp82, stronger effect = lower value 0.998 | locus YPL241C, strain CIN2, stronger effect = lower value 0.991 | locus YPL256C, strain CLN2, stronger effect = lower value 0.989 | locus YPR119W, strain clb2, stronger effect = lower value 1 | locus YPR141C, strain kar3, stronger effect = lower value 0.987 | locus YPR163C, strain tif3, stronger effect = lower value 0.984 | locus YPR167C, strain met16, stronger effect = lower value 1 | strain wtn01, stronger effect = lower value 0.96
